Source: the supplement of paper PMC10646978
± gives the standard deviation.

Key:
Conditions in all cases: modulator concentration 10 µM
[1] = test system: RAW-Dual (murine macrophage reporter line); assay: NF-kB reporter (SEAP) activity fold change vs agonist alone; higher = enhanced NF-kB activity
Method in brief: (§1)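 RAW-Dual murine macrophage reporter cells were plated at 50 000 per well in 384-well plates, pin-transferred compound to 10 μM final, and pre-incubated for 1 hour at 37 °C before a PRR agonist was added and the cells incubated overnight. NF-κB activity was read from supernatant SEAP with QUANTI-Blue at 620 nm absorbance, and IRF activity from Lucia luciferase with QUANTI-Luc by luminescence. Each signal was expressed as fold change by dividing by the mean agonist-only control on the same plate. Two replicate plates were averaged, with errors obtained by propagation.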

[2] = test system: RAW-Dual (murine macrophage reporter line); assay: IRF reporter (Lucia luciferase) activity fold change vs agonist alone; higher = enhanced IRF activity
Method in brief: as §1

[3] = test system: RAW-Dual (murine macrophage reporter line); assay: viability score (confluency relative to resting cells, overnight) (fraction); higher = more viable, active = viable (0.7 or more)
Method in brief: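 Overnight exposure to 10 μM final compound was carried out on RAW-Dual macrophages in 384-well plates. IncuCyte software generated two confluency masks over all wells imaged with IncuCyte. The viability score gives confluency in relation to resting cells. A compound met the cutoff if each mask exceeded 70% of resting cells.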

[4] = agonist: CpG ODN 1826 0.5 ug/mL

SMILES	NF-kB reporter [1, 4]	NF-kB reporter ([1]; agonist: LPS 0.1 ug/mL)	NF-kB reporter ([1]; agonist: MPLA […])	IRF reporter ([2]; agonist: 3'3'-cGAMP 10 ug/mL)	IRF reporter ([2]; agonist: LPS 0.1 ug/mL)	IRF reporter ([2]; agonist: MPLA […])	viability score [3]
NC(=O)c1cccnc1	0.89 ± 0.16	0.878 ± 0.33	1.03 ± 0.13	0.912 ± 0.034	0.984 ± 0.22	0.934 ± 0.14	1 (active)
O=c1ccc2ccc(OCCCCN3CCN(c4cccc5sccc45)CC3)cc2[nH]1	0.31 ± 0.016	0.917 ± 0.073	1.16 ± 0.14	1.05 ± 0.096	1.35 ± 0.25	1.15 ± 0.34	0.27 (inactive)
Oc1cccc(C=Nc2ccc(N=Cc3cccc(O)c3O)cc2)c1O	0.606 ± 0.053	0.727 ± 0.069	0.783 ± 0.079	0.712 ± 0.052	0.93 ± 0.2	0.922 ± 0.2	0.984 (active)
COc1cccc(N2CC(C(=O)NC3CCN(c4nccn5c(C)nnc45)CC3)CC2=O)c1 (configuration not stated)	1.03 ± 0.051	1.06 ± 0.092	0.955 ± 0.088	0.968 ± 0.049	1.17 ± 0.073	1.08 ± 0.11	1.01 (active)
COc1cccc(C2Nc3ccccc3-c3nnc(SC)nc3O2)c1OCC(=O)O (configuration not stated)	0.989 ± 0.099	0.988 ± 0.054	0.864 ± 0.082	1.03 ± 0.068	1.65 ± 0.11	1.24 ± 0.076	1 (active)
O=C(CSC1CC(=O)N(c2ccc(C(=O)O)cc2)C1=O)Nc1ccc(Cl)cc1 (configuration not stated)	0.921 ± 0.11	0.931 ± 0.16	1.05 ± 0.046	0.396 ± 0.085	0.99 ± 0.045	0.982 ± 0.12	1 (active)
Cc1ccc(N2CC(C(=O)NCC3CCCO3)CC2=O)cc1 (configuration not stated)	1.02 ± 0.082	0.97 ± 0.099	1.03 ± 0.037	1.03 ± 0.22	1.05 ± 0.051	1.17 ± 0.076	1 (active)
Cc1nnc(C(C)C)n1C1CC2CCC(C1)N2CC[C@H](NC(=O)C1CCC(F)(F)CC1)c1ccccc1 (some centres not stated)	0.928 ± 0.07	1.05 ± 0.069	1.03 ± 0.051	1.08 ± 0.2	0.973 ± 0.087	1.03 ± 0.11	1 (active)
O=S(=O)(c1ccc(F)cc1)N1CCC(c2nc3ccccc3[nH]2)CC1	1.19 ± 0.085	1.08 ± 0.082	1.03 ± 0.028	0.913 ± 0.033	1.01 ± 0.093	0.997 ± 0.15	0.964 (active)
CCCCCCCCc1ccc(CCC(N)(CO)CO)cc1.Cl	0.687 ± 0.18	0.685 ± 0.047	1.55 ± 0.2	0.172 ± 0.019	0.673 ± 0.072	0.615 ± 0.15	0.513 (inactive)
CN(C)CCOC(c1ccccc1)c1ccccc1.Cl	1.12 ± 0.16	1.11 ± 0.089	0.985 ± 0.11	0.791 ± 0.029	1.17 ± 0.1	1.03 ± 0.12	0.999 (active)
O=C(Cc1ccc([N+](=O)[O-])cc1)NN=Cc1ccncc1	0.864 ± 0.26	1.08 ± 0.098	1.03 ± 0.16	0.964 ± 0.038	1.15 ± 0.18	1.44 ± 0.42	1 (active)
COc1ccc(-c2[nH]c(-c3cccc(OC)c3)nc2SCC(=O)NC2CCCC2)cc1	0.849 ± 0.074	1.13 ± 0.056	1.91 ± 0.15	0.438 ± 0.026	0.824 ± 0.044	1.85 ± 0.14	1 (active)
CC12CC3CC(C1)CC(CC(=O)O)(C3)C2	1.02 ± 0.18	1.04 ± 0.12	0.994 ± 0.17	0.907 ± 0.029	1.09 ± 0.11	1.3 ± 0.3	0.526 (inactive)
FC(F)(F)c1ccc(/C=C/c2nc(COc3ccc(CCCCn4ccnn4)cc3)co2)cc1	1.26 ± 0.17	1.71 ± 0.29	1.46 ± 0.09	0.914 ± 0.028	1.67 ± 0.14	1.77 ± 0.16	0.995 (active)
O=C(CCc1ccc(O)cc1)c1c(O)cc(O)cc1OC1OC(CO)C(O)C(O)C1O (configuration not stated)	1.37 ± 0.33	0.943 ± 0.047	0.963 ± 0.072	0.961 ± 0.066	0.98 ± 0.18	1.02 ± 0.14	1.01 (active)
COCCCNC(=O)CSc1ccc(Cl)cc1	1.07 ± 0.17	0.974 ± 0.11	0.952 ± 0.13	0.889 ± 0.063	1.12 ± 0.28	1.1 ± 0.13	1 (active)
CCOc1ccc2nc(S(N)(=O)=O)sc2c1	0.804 ± 0.2	1.02 ± 0.051	0.985 ± 0.067	0.855 ± 0.029	0.897 ± 0.11	0.953 ± 0.2	1.01 (active)
CN(C/C=C/C#CC(C)(C)C)Cc1cccc2ccccc12.Cl	1.15 ± 0.054	0.905 ± 0.072	0.913 ± 0.049	1.07 ± 0.068	0.817 ± 0.14	0.885 ± 0.19	0.702 (active)
COc1cc(C2C(C(=O)c3ccccc3)=C(O)C(=O)N2c2cccnc2)ccc1O (configuration not stated)	0.915 ± 0.14	0.595 ± 0.13	0.582 ± 0.1	0.758 ± 0.068	0.849 ± 0.074	0.785 ± 0.13	0.97 (active)
CC(=O)Nc1nnc(CCS(=O)(=O)c2ccc(Br)cc2)s1	0.951 ± 0.054	1.05 ± 0.064	0.93 ± 0.079	0.908 ± 0.032	1.46 ± 0.094	1.16 ± 0.12	1.01 (active)
CC(C(=O)O)c1ccc2c(c1)CC(=O)c1ccccc1S2 (configuration not stated)	1.19 ± 0.18	1.19 ± 0.43	0.977 ± 0.06	1.03 ± 0.032	1.26 ± 0.42	1.22 ± 0.13	0.988 (active)
O=C(c1cc2ccccc2o1)N1CC(N2C(=O)CNC2=O)C1	1.17 ± 0.28	1.04 ± 0.081	1.06 ± 0.077	0.933 ± 0.038	1.12 ± 0.15	1.33 ± 0.13	0.989 (active)
N#Cc1c(N=Cc2ccc(Cl)cc2)sc2c1CCCC2	0.912 ± 0.16	1.01 ± 0.21	0.89 ± 0.068	0.915 ± 0.031	1.17 ± 0.21	1.21 ± 0.12	1 (active)
COc1ccc(CCC(=O)NCc2nc(N(C)C)nc(N3CCCCC3)n2)cc1	0.8 ± 0.074	1.11 ± 0.11	0.881 ± 0.033	0.801 ± 0.029	1.01 ± 0.078	0.661 ± 0.12	1 (active)
CCN(CC)c1ccc(C=NNC(=O)c2ccc(O)cc2)c(O)c1	2.52 ± 0.2	1.31 ± 0.089	5.86 ± 0.2	0.2 ± 0.0075	0.845 ± 0.038	0.758 ± 0.12	0.577 (inactive)
